The source of these data is PubChem BioAssay (Tox21).

The structures appear in SMILES notation. Values joined by “and” are separate entries in the source; they are usually repeats but may differ in a detail not shown here. Identical values can stand only once. Results filed as inconclusive are left out. Where a call stands in place of a potency, no number is given. Where a structure was tested more than once in an assay, its records may differ in their call. Active and inactive are the calls of the source. Calls come from the whole dose curve.
Potency is the fitted concentration of half-maximal effect.

This assay is described as follows: Nuclear factor erythroid 2-related factor 2/antioxidant responsive element (Nrf2/ARE) small molecule agonists: luciferase reporter gene qHTS assay in human keratinocytes (AID 1919969). Note: nearly all actives have a fitted effect of over 35% in size. The note with it: KeratinoSens HaCaT ARE-luciferase, luminescence, 24 h; series mostly up to 92.4 µM. From the text:
National Center for Advancing Translational Sciences [NCATS]
Division of Preclinical Innovation [DPI]
U.S. Environmental Protection Agency [EPA]
National Institutes of Environmental Health Sciences [NIEHS]
National Toxicology Program [NTP]
U.S. Food and Drug Administration [FDA]
Oxidative stress has been implicated in the pathogenesis of a variety of diseases ranging from cancer to neurodegeneration. The antioxidant response element (ARE) signaling pathway plays an important role in the amelioration of oxidative stress. The KeratinoSens (Givaudan, Switzerland) is an in vitro test method which quantifies luciferase induction as a measure of activation of Keap1-Nrf2-antioxidationt/electrophile response element (ARE) dependant pathway in HaCaT human keratinocytes stably transfected with a selectable plasmid. The KeratinoSens assay is a cell-based assay with a reporter cell line to detect potential skin sensitizers by their ability to induce the Nrf2/ARE-response. The activation of the report gene under culture conditions can be detected by ONE-Glo Luciferase Assay System (Promega, Madison, WI). This cell line has been used to screen the Tox21 10K compound library to identify agonists that induce oxidative stress. The cytotoxicity of the Tox21 compound library against the KS-ARE cell line was tested in parallel by measuring the cell viability using CellTiter- Fluor assay system (Promega, Madison, WI) in the same wells.
HaCaT derived cell line KeratinoSens were dispensed at 1,500 cells/5uL/well in 1536-well white wall/solid bottom plates using a Multidrop Combi (ThermoFisher Scientific, Waltham, MA) dispenser. After the assay plates were incubated at 37 C/5% CO2 for 5 h, 23 nL of compounds dissolved in DMSO, positive controls or DMSO only was transferred to the assay plate by a pintool workstation (Kalypsys, San Diego, CA). The plates were incubated at 37 C/5% CO2 for 23 h, followed by addition of 1uL/well of CellTiter-Fluor reagent into the assay plates using a Flying Reagent Dispenser (Aurora Discovery, San Diego, CA) for cell viability readout that measures cytotoxicity. After 1 h incubation at 37 C/5% CO2 the fluorescence intensity was measured using a ViewLux (PerkinElmer, Shelton, CT) plate reader. Then 4uL/well of One-Glo were added using a Flying Reagent Dispenser. After the plates were incubated at room temperature for 30 min, the luminescence intensity in the assay plates was measured using ViewLux plate reader.
Regarding `CC1(C)CC(N)CC(C)(CN)C1` (stereo not given), the Potency result is “inactive”.
For `CSc1ccc(Cl)cc1`, the Potency result is “inactive”.
For `COc1ccc(C(=O)c2ccccc2O)c(O)c1`, the Potency result was “inactive”.
Turning to `c1cc(-c2ccncc2)ccn1`, the Potency result was “inactive”.
`O=C(OCc1ccccc1)c1ccccc1O`: the Potency is 48.2 µM (active) and 54.5 µM (active).
For the compound `Cc1cc(=O)[nH]c(C(C)C)n1`, the Potency result is “inactive”.
As for `Clc1ccc(Cl)c(Cl)c1Cl`, the Potency result was “inactive”.
In the case of `C=CC(=O)OCCCC`, the Potency entry was “inactive”.
For `CCCCCCCCCCCCCCCC(=O)O`, the Potency entry is “inactive”.
In the case of `O=C1OC2(c3ccccc31)c1cc(I)c(O)c(I)c1Oc1c2cc(I)c(O)c1I` it was “inactive and 33.1 µM (active)”; in that of `COc1ccc(O)cc1`, “inactive”.
For the compound `OC(CCl)CCl`, the Potency entry is “inactive”.
With `O=C(Cl)c1c(Cl)c(Cl)c(C(=O)Cl)c(Cl)c1Cl`, the Potency entry is “inactive”.
For the compound `c1ccc2c(c1)c1cccc3ccc4cccc2c4c31`, the Potency entry was “inactive”.
With `C1N2CN3CN1CN(C2)C3`, the Potency entry is “inactive”.
`COC(C)COC(C)COC(C)CO` (stereo not given): the Potency result is “inactive”.
Take `NC(=O)N/N=C/c1ccc([N+](=O)[O-])o1`: the Potency entry was “inactive and 30.6 µM (active)”.
In the case of `CCOC(=O)C1OC1c1ccccc1` (stereo not given), the Potency entry is “inactive”.
Take `O=C(OCc1ccccc1)c1ccc(O)cc1`: the Potency was 68.6 µM (active) and 13.3 µM (active).
As to `CC1(C)O[C@@H]2[C@@H](CO[C@@]3(COS(N)(=O)=O)OC(C)(C)O[C@@H]23)O1`, the Potency entry is “inactive”.
As for `COC(=O)c1cccc(C(=O)OC)c1`, the Potency entry is “inactive”.
With `COc1cc(OC)c(C(=O)CCCN2CCCC2)c(OC)c1`, the Potency result was “inactive”.
As to `CCN(CCN)c1cccc(C)c1`, the Potency result was “inactive”.
In the case of `C=C1C2CCC(C2)C1(C)C` (stereo not given) it was “inactive”.
In the case of `C=C(C#N)C(=O)OCC` it was “inactive and 68.6 µM (active)”.
Regarding `NCCS(=O)(=O)O`, the Potency result was “inactive”.
As for `C[C@]12CC[C@@H]3c4ccc(O)cc4CC[C@H]3[C@@H]1C[C@@H](O)[C@@H]2O`, the Potency result was “inactive”.
For `CCc1ccc(O)cc1`, the Potency result is “inactive”.
`ClC/C=C/CCl`: the Potency result was “inactive”.
Take `Cc1ccc2ncccc2c1`: the Potency entry is “inactive”.
As to `c1ccc(Nc2ccccc2)cc1`, the Potency was 61.1 µM (active) and inactive.
For `C=CCCCCCCCCCC`, the Potency result was “inactive”.
Take `CCCCC(CC)COC(=O)CCCCC(=O)OCC(CC)CCCC` (stereo not given): the Potency entry was “inactive”.
Turning to `NC(=O)c1cnccn1`, the Potency result was “inactive”.
On to `O=C1O[C@H]([C@@H](O)CO)C(O)=C1O`, for which the Potency entry is “inactive and 61.1 µM (active)”.
For the compound `Cc1cc(C(C)(C)C)c(O)c(C(C)(C)C)c1`, the Potency is 24.4 µM (active) and 48.6 µM (active).
Take `NC(=O)OCC(COC(N)=O)c1ccccc1`: the Potency result was “inactive”.
As for `CCCCCCC=O`, the Potency result is “inactive”.
Consider `Cc1cc(CC(=O)O)n(C)c1C(=O)c1ccc(Cl)cc1`, for which the Potency result was “inactive”.
Consider `CCCCCCCCC(=O)O`, for which the Potency entry was “inactive”.
